The list is not random: actives were taken first. Their share in the collection is about 2.9%.
GRK2 aptamer HTS: compounds blocking aptamer binding on GRK2 – biochemical, human GRK2, bead flow cytometry, HTS, primary screen. Beta-adrenergic receptor kinase 1 (Homo sapiens), P25098. FAM-aptamer displacement from GRK2. inhibition of aptamer binding, % at 10 µM. 330,000 compounds, 0.59% hits;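 active means inhibition of aptamer binding above 40%, roughly 3 SD of noise, on plates passing a quality check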;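 further: median bead fluorescence of bound FAM aptamer so fluorescent compounds give negative values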
MEKK2wt PB1 HTS: modulators of MEK5 binding to wildtype MEKK2, primary screen, biochemical, multiplex bead flow cytometry, Alexa488-MEK5 | Mitogen-activated protein kinase kinase kinase 2 (Homo sapiens), Q9Y2U5 | Alexa488-MEK5 binding to MEKK2 WT; actives lie on both sides | binding response (% of control), % at 10 µM | 290,000 compounds, 1.1% hits; in the data active means binding response below about 67% or above about 130%
MEKK3 PB1 HTS: modulators of MEKK3-MEK5 PB1 binding, primary screen, biochemical, wildtype MEKK3, multiplex bead flow cytometry, Alexa488-MEK5. Mitogen-activated protein kinase kinase kinase 3 (Homo sapiens), Q99759. bead-based flow cytometry, Alexa488-MEK5 binding to MEKK3; actives lie on both sides; 0 = blocked by unlabeled MEK5, 100 = vehicle. binding response (% of control), % at 10 µM. 290,000 compounds, 1.4% hits. AID 1529, 2009;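 active means binding response more than 3 SD above or below the average of its plate-row segment, actives on both sides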;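 further: Alexa488 bead fluorescence after subtracting the streptavidin-only scavenger bead signal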
Target sequence (Q99759 whole entry, looked up): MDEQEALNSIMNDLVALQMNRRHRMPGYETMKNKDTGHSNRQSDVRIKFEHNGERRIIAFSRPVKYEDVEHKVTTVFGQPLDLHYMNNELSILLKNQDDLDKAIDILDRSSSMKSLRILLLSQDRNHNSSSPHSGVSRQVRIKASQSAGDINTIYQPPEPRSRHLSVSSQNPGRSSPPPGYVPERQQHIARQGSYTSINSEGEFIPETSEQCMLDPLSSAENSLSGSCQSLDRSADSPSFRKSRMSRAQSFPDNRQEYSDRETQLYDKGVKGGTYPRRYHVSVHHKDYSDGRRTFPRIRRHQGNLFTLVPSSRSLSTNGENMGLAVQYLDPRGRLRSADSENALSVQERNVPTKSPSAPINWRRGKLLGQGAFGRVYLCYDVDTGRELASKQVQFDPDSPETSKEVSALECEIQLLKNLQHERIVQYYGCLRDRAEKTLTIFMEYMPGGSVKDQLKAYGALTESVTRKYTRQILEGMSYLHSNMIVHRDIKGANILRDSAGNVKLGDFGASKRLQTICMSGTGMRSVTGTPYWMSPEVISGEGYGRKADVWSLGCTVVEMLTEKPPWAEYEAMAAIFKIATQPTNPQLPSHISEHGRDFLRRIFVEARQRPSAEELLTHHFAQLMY
B2AR ag: beta2AR agonists driving receptor internalization, primary screen, cell-based, FAP fluorogen, flow cytometry; Am2.2-beta2AR cells; response, % (test concentration not listed); Beta-2 adrenergic receptor (Homo sapiens), P07550; 340,000 compounds, 0.43% hits;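 active means response above a set limit, near 3 SD of response in nonfluorescent compounds, cut at about 42% in these data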
MEKK2 mut-MEK5: MEK5 binding signal on mutant MEKK2 PB1, primary screen, biochemical, multiplex bead flow cytometry, Alexa488-MEK5; Alexa488-MEK5 binding to MEKK2 mutant; percent response, % at 10 µM; 290,000 compounds, 0.35% hits; AID 1530, 2009; in the data active means percent response above about 24%, passing the limit was not always enough
GRK2 inh confirm: GRK2 aptamer-displacing inhibitors, retest, confirmation, biochemical, cherry pick 1, bead flow cytometry; AID 504451, 2011; bead-bound GRK2, FAM-aptamer displacement; aptamer displacement, % at 10 µM; 2,000 compounds, 4% hits; shares compounds with GRK2 aptamer HTS;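 active means aptamer displacement above 40%, near three times the noise of non-fluorescent compounds, on plates passing quality checks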;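 further: negative values mostly reflect intrinsic compound fluorescence rather than true enhancement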
Aptamer quench 1: counter-screen for GRK2 aptamer inhibitors: fluorescent aptamer quenchers | shares compounds with GRK2 aptamer HTS | Fluorescent RNA aptamer beads, quenching, flow cytometry; stronger effect = higher value | fluorescence change (kMESF span), kMESF (no concentration beside the values) | 110 tested, under 10 active | AID 504521;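 active means compounds whose bead fluorescence drops by more than 37 kMESF across the dose range, marking them as dye quenchers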
Aptamer quench SP: quenches fluorescent RNA aptamer, GRK2 hit artifact. shares compounds with GRK2 aptamer HTS. AID 504580. 2,000 tested, under 10 active. Carboxyfluorescein RNA aptamer on beads, flow cytometry quenching; stronger effect = lower value. fluorescence response (% of DMSO), % at 10 µM;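 active means compounds that quench the bead-bound fluorescent RNA probe, cutting fluorescence to under half of the solvent control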;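 further: counterscreen run without GRK2 so only probe quenching by compound is measured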
GRK2 CP2: GRK2 aptamer-displacing inhibitors, hit retest, confirmation, biochemical, cherry pick 2, bead flow cytometry | shares compounds with GRK2 aptamer HTS | bead-bound GRK2, FAM-aptamer displacement | inhibition of aptamer binding, % at 10 µM | 360 tested, under 10 active;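 active means inhibition of aptamer binding above 40%, about triple the noise seen with nonglowing compounds, on plates passing quality control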;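 further: negative values mostly come from compounds that fluoresce themselves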
FAM quench SP: quenches fluorescent RNA aptamer, GRK2 hit artifact. 360 tested, under 10 active. shares compounds with GRK2 aptamer HTS. carboxyfluorescein RNA aptamer beads, flow cytometry quenching; stronger effect = lower value. fluorescence response vs DMSO, % at 10 µM;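 active means response vs DMSO under 50%, meaning signal dropped by over half, treated as fluorescence quencher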;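 further: labelled aptamer on streptavidin beads without GRK2 as a quench counter-screen; 100% = bead fluorescence of DMSO wells and lower means quenching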
Starred values were filed as active, the others as inactive; i = inactive; nt = no result shown.

SMILES	GRK2 aptamer HTS	MEKK2wt PB1 HTS	MEKK3 PB1 HTS	B2AR ag	MEKK2 mut-MEK5	GRK2 inh confirm	Aptamer quench SP	others
Cc1sc(N2CCN(S(=O)(=O)c3ccc4c(c3)NC(=O)CO4)CC2)nc1-c1ccccc1	0.0	99.0	102.0	-0.7	-1.0	nt	nt
CCOc1ccccc1N(C)C(=O)CCS(=O)(=O)c1ccc2c(c1)NC(=O)CO2	0.0	98.0	100.0	5.0	-1.0	nt	nt	GRK2 CP2=i;FAM quench SP=107.0
COc1ccccc1NC(=O)c1ccccc1Oc1ccccc1	41.0*	105.0	100.0	-10.6	3.0	-0.3	92.3
CC(=O)c1cccc(NC(=O)CN2C(=O)NC3(CCCCCCC3)C2=O)c1	100.0*	98.0	94.0	8.6	-2.0	-30.9	99.2
CCCn1cc(SCC(=O)NCc2ccco2)c2ccccc21	0.0	99.0	100.0	-3.0	2.0	nt	nt
COc1ccc(NC(=O)C2CSC(C)(C)N2C=O)cc1 (configuration not stated)	75.0*	93.0	96.0	-2.7	-10.0	-2.5	99.7
Cc1cc(NS(=O)(=O)c2c(C(=O)N3CCOCC3)c(C)n(C)c2C)ccc1Br	45.0*	96.0	93.0	-7.0	0.0	-3.9	103.4
CCOC(=O)c1sc(NCc2ccco2)c(-c2nc3ccccc3s2)c1N	68.0*	94.0	91.0	12.5	-4.0	70.1*	101.8	Aptamer quench 1=-3.2
O=C(COC(=O)c1cccc(Cl)c1)Nc1cccc(S(=O)(=O)NC2=NCCC2)c1	0.0	nt	nt	2.8	nt	-0.5	93.8
NS(=O)(=O)c1ccc(NC(=S)N2CCN(c3cccc(Cl)c3)CC2)cc1	0.0	98.0	99.0	4.0	0.0	nt	nt
CC1CC(C)CN(S(=O)(=O)CCNC(=O)c2ccc3c(c2)OCO3)C1 (configuration not stated)	0.0	nt	nt	-1.5	nt	nt	nt
Cc1ccc(OCCSc2cc(C)nc(N)n2)cc1	84.0*	98.0	96.0	-4.4	-1.0	-1.6	99.9
O=C(CSc1nnc(NC(=O)Cc2ccccc2)s1)NCc1ccco1	60.0*	104.0	102.0	1.1	5.0	-0.6	92.4
Cc1sc2nc(SCC(=O)NCc3ccco3)[nH]c(=O)c2c1C	1.0	110.0	106.0	-12.0	14.0	nt	nt	GRK2 CP2=-13.3;FAM quench SP=102.0
O=C(Oc1ccc(Cl)c2ccccc12)N1CCCCC1	99.0*	100.0	100.0	23.8	-3.0	1.4	102.5
CCN(CC)C(=O)CSc1nc2sc3c(c2c(=O)n1CCCOC)CCC3	0.0	105.0	99.0	2.5	1.0	nt	nt	GRK2 CP2=-13.8;FAM quench SP=100.0
O=C(CSc1nc2ccccc2[nH]1)NCc1ccco1	2.0	101.0	99.0	2.1	7.0	nt	nt
O=S(=O)(NCC1COc2ccccc2O1)c1ccc2ccccc2c1 (configuration not stated)	0.0	104.0	104.0	6.2	-1.0	nt	nt
COc1cccc(CN2CCC(n3nccc3NC(=O)CCOc3ccccc3)CC2)c1	0.0	117.0	104.0	4.0	9.0	nt	nt
CCCn1c(SCC(=O)Nc2nccs2)nnc1-c1cccnc1	5.0	97.0	93.0	-1.1	-6.0	nt	nt
O=C(CCC(=O)N1CCN(c2ccccc2F)CC1)N1CCN(c2ccccc2)CC1	0.0	102.0	99.0	6.8	3.0	-1.6	98.6
CC(=O)c1ccc(NC(=O)CCS(=O)(=O)c2ccc3c(c2)n(C)c(=O)c(=O)n3C)cc1	48.0*	97.0	97.0	5.7	-3.0	35.6	105.3	GRK2 CP2=25.5;FAM quench SP=99.0

Source: PubChem BioAssay
